High-throughput results deposited in PubChem BioAssay by several laboratories.
Abs 340nm: compound absorbs light at 340 nm; compound absorbance at 340 nm, fold over control; 65,000 tested, under 10 active; fold change at 10 µM;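 active means at 10 µM dose, initial 340 nm absorbance at least 2 fold that of control wells; inactive means change under 2 fold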;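 further: initial absorbance extrapolated from kinetic A340 decline of NADH oxidation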
M1 ag: activates the M1 muscarinic receptor; CHO-M1 cells, Fluo-4 calcium fluorescence, agonist mode; active compounds read high; AID 626; actives 3% (n = 64,000); B-score at 10 µM;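 active means fluorescence rise, raw or as B-score row- and column-corrected plate score, outside the 99.7% band of its plate's samples, either direction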
WNV protease inh: inhibitors of West Nile virus NS2B-NS3 protease. P06935. WNV NS2B-NS3 protease, fluorogenic substrate Ex360/Em465; active compounds read low. z-score (test concentration not listed). AID 577. actives 0.18% (n = 65,000); in the data active means z-score below about -3
BAP1 inh: human BAP1 deubiquitinase inhibition. calls only at 20 µM. recombinant BAP1, Ub-AMC hydrolysis fluorescence kinetic; active compounds read low. actives 0.48% (n = 72,000). AID 436;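 active means activity remaining at or below 50% of control, provided the compound also passes the data quality filters; inactive means the rest, including low values that fail the filters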
Target sequence (Q92560 whole entry, looked up): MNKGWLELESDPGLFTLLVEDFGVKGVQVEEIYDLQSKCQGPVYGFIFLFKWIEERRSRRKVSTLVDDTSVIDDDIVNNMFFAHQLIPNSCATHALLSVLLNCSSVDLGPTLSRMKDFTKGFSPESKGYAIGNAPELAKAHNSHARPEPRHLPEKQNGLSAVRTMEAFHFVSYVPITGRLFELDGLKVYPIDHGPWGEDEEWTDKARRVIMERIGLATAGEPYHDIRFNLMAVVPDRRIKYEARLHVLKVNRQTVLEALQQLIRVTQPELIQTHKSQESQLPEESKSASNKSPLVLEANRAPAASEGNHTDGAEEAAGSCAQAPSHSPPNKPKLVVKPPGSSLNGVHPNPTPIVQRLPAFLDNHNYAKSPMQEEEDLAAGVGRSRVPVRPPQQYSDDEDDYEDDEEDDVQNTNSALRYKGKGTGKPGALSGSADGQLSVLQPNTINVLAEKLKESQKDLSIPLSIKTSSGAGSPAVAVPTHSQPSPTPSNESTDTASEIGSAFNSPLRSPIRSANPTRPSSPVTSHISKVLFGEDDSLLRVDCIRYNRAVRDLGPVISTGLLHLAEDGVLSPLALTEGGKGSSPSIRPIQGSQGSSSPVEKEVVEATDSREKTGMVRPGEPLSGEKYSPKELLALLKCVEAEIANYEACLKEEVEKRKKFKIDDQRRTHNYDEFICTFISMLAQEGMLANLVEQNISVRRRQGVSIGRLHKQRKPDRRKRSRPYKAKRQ
M1 antag: antagonists of rat M1 muscarinic receptor. P08482. actives 3.4% (n = 64,000). B-score at 10 µM. CHO-M1 cells, Fluo-4 calcium, ACh EC80 antagonist mode; active compounds read low;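 active means calcium fluorescence response, raw or row-and-column corrected B-score, differing from the plate sample mean either way at a set confidence level, mostly lower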
Autofluor 339: intrinsic fluorescence of library compounds, ex339/em460 – biochemical, MLSMR library, data from DPM-DC assay, artefact control, profiling panel | fluorescence fold increase at 10 µM | compound autofluorescence, ex339/em460 nm, NADH buffer; active compounds read high; 1 = no-compound wells, NADH background | actives 5.5% (n = 65,000);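 active means at 10 µM, mean starting fluorescence two-fold or more over control wells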;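 further: signal is the first read of a kinetic run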
BAP1 inh conf: confirmation of human BAP1 enzyme inhibitors; shares compounds with BAP1 inh; purified BAP1, Ub-ethyl ester hydrolysis, HPLC; active compounds read low; % of control activity, % at 20 µM; actives 8% (n = 310);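 active means percent of control activity at or below 60%; inconclusive means HPLC trace unusable from injection failure or solvent front hiding peaks; inactive means the rest, plus ubiquitin peak ratio over a set limit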
Of the large screens only hits and unclear results are named; the others gave an inactive call (follow-up assays come after a bar, where shown). Hits are enriched below; roughly 9.7% of the tested compounds scored in any of these assays.

Cc1nc2n(n1)C(c1ccccc1)C1=C(CC(c3ccco3)CC1=O)N2 (stereo not given)	BAP1 inh active | BAP1 inh conf inactive
N#Cc1c(NC(=O)COC(=O)C2CC3C=CC2C3)oc(-c2ccccc2)c1-c1ccccc1 (stereo not given)	BAP1 inh active | BAP1 inh conf 42
CCOc1ccc2[nH]c(=O)c(CN(CCc3ccccc3)C(=O)c3cnccn3)cc2c1	none
CC(=O)c1ccc(C(=O)Nc2nc3c(ccc4ccccc43)s2)cc1	none (no result: Abs 340nm, M1 ag, WNV protease inh, M1 antag, Autofluor 339)
CN(C)c1ccc(NC(=O)CN2CCN(S(=O)(=O)c3cc(Cl)ccc3Cl)CC2)cc1	none
O=C(CCS(=O)(=O)c1ccccc1)Nc1nc2c(s1)COc1ccccc1-2	BAP1 inh active | BAP1 inh conf inactive
COC(=O)n1c(SC)nc2ccccc21	none
O=C(Nc1ccc(OCc2ccccc2)cc1)C1c2ccccc2Oc2ccccc21	none (no result: Abs 340nm, M1 ag, WNV protease inh, M1 antag, Autofluor 339)
Cc1ccc(-c2cc(C(=O)Nc3cc(C)ccc3C)[nH]n2)c(O)c1	none
Cc1ccc(-c2cc(C(F)(F)F)n3ncc(C(=O)NCc4ccco4)c3n2)cc1	BAP1 inh active | BAP1 inh conf inconclusive
Cc1ccc(-n2nc3cc(C)c(NC(=O)COc4ccc5ccccc5c4)cc3n2)cc1	none (no result: Abs 340nm, M1 ag, WNV protease inh, M1 antag, Autofluor 339)
c1ccc2sc(NC3=NCN(Cc4ccc5c(c4)OCO5)CN3)nc2c1	none
COCC(=O)N(C)C1(c2nnnn2CCOC(=O)Nc2cccc3ccccc23)CCCC1	BAP1 inh active | BAP1 inh conf inactive
CC[n+]1c(C=C2C=C(C)CC(C)(C)C2)oc2ccccc21	none (no result: Abs 340nm, M1 ag, WNV protease inh, M1 antag, Autofluor 339)
CCOC(=O)c1c(NC(=O)CSc2nc(C)cc(C)c2C#N)sc(C(C)=O)c1C	BAP1 inh active | BAP1 inh conf inactive
O=C(NCc1ccco1)c1cc2nc(-c3ccc4c(c3)OCO4)cc(C(F)(F)F)n2n1	BAP1 inh active, Autofluor 339 3.7 | BAP1 inh conf 56
O=C(Nc1nc2c(s1)CCc1ccccc1-2)c1cc(Cl)ccc1[N+](=O)[O-]	none (no result: Abs 340nm, M1 ag, WNV protease inh, M1 antag, Autofluor 339)
COCCn1nnnc1C(c1cc2ccc(C)cc2[nH]c1=O)N(Cc1ccco1)Cc1cccs1 (stereo not given)	BAP1 inh active | BAP1 inh conf inactive
CCSc1sccc1C1C(C#N)=C(N)N(c2cccnc2)C2=C1C(=O)CCC2 (stereo not given)	BAP1 inh active | BAP1 inh conf inactive
Cc1ccc2[nH]c(=O)c(CN(Cc3ccc4c(c3)OCO4)Cc3nnnn3Cc3ccco3)cc2c1	BAP1 inh active | BAP1 inh conf inactive
O=c1oc(-c2cc3ccccc3o2)nc2sc3c(c12)CCCC3	BAP1 inh active | BAP1 inh conf inactive
COc1ccc(OC)c(NC(=O)c2cc(-c3ccc(C)cc3O)n[nH]2)c1	BAP1 inh active (no result: M1 ag, M1 antag) | BAP1 inh conf inactive
Cn1c(=O)c2c(nc(NCCO)n2Cc2cccc3ccccc23)n(C)c1=O	none (no result: Abs 340nm, M1 ag, WNV protease inh, M1 antag, Autofluor 339)
COC(=O)c1[nH]c2cccc(Cl)c2c1NC(=O)CN1CCN(CCO)CC1	none
COC(=O)c1ccc(NC(=O)CSc2nnc(COc3ccc4c(c3)CCCC4)o2)cc1	BAP1 inh active | BAP1 inh conf inactive
CCOC(=O)c1c(NC(=O)CSc2nnc(CNc3ccc(F)cc3)o2)sc(C(C)=O)c1C	BAP1 inh active | BAP1 inh conf inactive
CCCC(c1nnnn1CC(=O)OCC)N(Cc1cc2c(C)cc(C)cc2[nH]c1=O)C1CCCC1 (stereo not given)	BAP1 inh active | BAP1 inh conf inactive
O=C(O)c1cc2nc3c(c(C(F)(F)F)n2n1)CCc1ccccc1-3	none
Cc1onc(-c2c(F)cccc2Cl)c1C(=O)NC1=NCCS1	none (no result: BAP1 inh)
O=C(NCC1CCCO1)c1c(O)c2ccccc2[nH]c1=O (stereo not given)	BAP1 inh active | BAP1 inh conf inactive
CCc1ccc2[nH]c(=O)c(CN(Cc3ccccc3)Cc3nnnn3Cc3ccco3)cc2c1	BAP1 inh active (no result: M1 ag, M1 antag) | BAP1 inh conf inactive
CCCCc1ccc(NC(=O)c2cc3ccccc3o2)cc1	none (no result: Abs 340nm, M1 ag, WNV protease inh, M1 antag, Autofluor 339)
O=C(C1CCN(c2nnc(-n3cccc3)s2)CC1)N1CCN(c2cccc(C(F)(F)F)c2)CC1	BAP1 inh active | BAP1 inh conf inactive
CC=CCOC(=O)C1=C(C)NC(=O)NC1c1ccc(CC)cc1 (stereo not given)	none (no result: Abs 340nm, M1 ag, WNV protease inh, M1 antag, Autofluor 339)
CCN1CCN(CC(O)COc2ccc(C(C)=O)cc2)CC1 (stereo not given)	none
C=CCc1ccccc1OCCn1ccnc1	BAP1 inh active | BAP1 inh conf inactive
O=C1c2cccc([N+](=O)[O-])c2C(=O)N1c1ccc([N+](=O)[O-])cc1	none (no result: Abs 340nm, M1 ag, WNV protease inh, M1 antag, Autofluor 339)
O=[N+]([O-])c1cc(-n2cnnn2)ccc1Cl	none (no result: Abs 340nm, M1 ag, WNV protease inh, M1 antag, Autofluor 339)
O=C(CSc1nnc(-c2ccc(F)cc2)o1)Nc1ccc(S(=O)(=O)N2CCCCCC2)cc1	BAP1 inh active | BAP1 inh conf inactive
CC1=NN(c2ccccc2)C(=O)C1C(c1ccc2c(c1)OCO2)C1C(=O)N(c2ccccc2)N=C1C (stereo not given)	none (no result: Abs 340nm, M1 ag, WNV protease inh, M1 antag, Autofluor 339)
Cn1c(C(=O)N2CCCc3ccccc32)cc2c(=O)n3ccccc3nc21	BAP1 inh active, Autofluor 339 2.6 | BAP1 inh conf inactive
Cc1nccn1CCC(N)=O	none (no result: Abs 340nm, M1 ag, WNV protease inh, M1 antag, Autofluor 339)
CCn1c(=O)c(C(=O)NCCc2ccccc2)c(O)c2ccccc21	BAP1 inh active | BAP1 inh conf inactive
Cc1cccc2cc(CN(Cc3cccs3)Cc3nnnn3Cc3ccccc3)c(=O)[nH]c12	BAP1 inh active | BAP1 inh conf inactive
CC1(C)Nc2ccccc2N(CCC(=O)N2CCOCC2)C1=O	none
O=S(=O)(c1ccc(-c2nnc(SCc3nnc(-c4ccccc4)o3)o2)cc1)N1CCCC1	BAP1 inh active | BAP1 inh conf inactive
O=C(NCc1ccccc1)c1c[nH]c2ccc(S(=O)(=O)Nc3ccc4c(c3)OCCO4)cc2c1=O	BAP1 inh active | BAP1 inh conf inconclusive
CCOC(=O)c1c(NC(=O)c2cccc(Oc3ccccc3)c2)sc2c1CCC2	none (no result: Abs 340nm, M1 ag, WNV protease inh, M1 antag, Autofluor 339)
CCN(CC)c1ccc2cc(C(=O)Nc3ccccc3)c(=O)oc2c1	none (no result: Abs 340nm, M1 ag, WNV protease inh, M1 antag, Autofluor 339)
COC(=O)c1ccccc1NC(=O)c1cccc(NC(=O)c2ccc(Br)o2)c1C	none
N#Cc1c(NC(=O)CSc2nnnn2C2CCCCC2)sc2c1CCCC2	BAP1 inh active | BAP1 inh conf inactive
CCOC(=O)C1C(c2cccc([N+](=O)[O-])c2)NC(=S)NC1(O)C(F)(F)F (stereo not given)	none (no result: Abs 340nm, M1 ag, WNV protease inh, M1 antag, Autofluor 339)
